Measured values reported in PubChem BioAssay (NCI).
About 79,000 compounds went through this panel and 15% of them were active in at least one assay; those are over-represented in the sample as a whole. Activity calls are given as the source filed them. Cut-off read from the data, not from the text of the source: active = growth inhibition above about 70%; inactive = the rest. *1 amine or outer side, *2 acyl side, *3 side chain or, on linkers, in order; H or OH if unused. Where a SMILES comes first, the peptide text is derived from it. Bridges are numbered along the chain shown (N, C = ends). Roman numbers before positions name the chains, in order. [ ]: non-standard residue; d: D form. Actinocin(1to9) = Cc1c2oc3c(C)ccc(C(=O)[*:2])c3nc-2c(C(=O)[*:1])c(N)c1=O; NMeY = CN[CH](Cc1ccc(O)cc1)C(=O)O; Sar = CNCC(=O)O

What was measured:
[1] = NCI Yeast Anticancer Drug Screen. Data for the rad50 strain (AID 155);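 note: 0% = growth of vehicle-only cultures of the same strain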; settings: S. cerevisiae rad50 strain growth inhibition; at 50.0 µM; hits give high values
Summary of the method: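 Readout: growth inhibition relative to vehicle-treated cultures. Compound exposure was carried out in a genetically defined yeast strain deficient in DNA damage repair.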

[2] = NCI Yeast Anticancer Drug Screen. Data for the mec2-1 strain (AID 157); settings: S. cerevisiae mec2-1 strain, at 50.0 µM, hits give high values
Summary of the method: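 Mutant yeast (mec2-1) grown with compound; growth inhibition relative to vehicle control reported.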

[3] = NCI Yeast Anticancer Drug Screen. Data for the sgs1 mgt1 strain (AID 161);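 note: 0% = growth of cultures given vehicle only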; settings: S. cerevisiae sgs1 mgt1 strain, at 50.0 µM, hits give high values
Summary of the method: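 This yeast growth screen uses a strain with defined DNA-repair lesions; compound-treated growth is compared with vehicle-treated growth.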

[4] = NCI Yeast Anticancer Drug Screen. Data for the cln2 rad14 strain (AID 165);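 note: 0% = growth equal to vehicle treated cultures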; settings: S. cerevisiae cln2 rad14 strain, at 50.0 µM, hits give high values
Summary of the method: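 Readout is yeast growth inhibition versus vehicle-treated controls, using a strain with cln2 and rad14 alterations exposed to compound.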

[5] = NCI Yeast Anticancer Drug Screen. Data for the bub3 strain (AID 167); settings: S. cerevisiae bub3 mutant strain, at 50.0 µM, hits give high values
Summary of the method: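 Readout: yeast growth inhibition, expressed relative to vehicle-only wells. The test organism is a mutant strain from a panel with lesions in DNA repair or checkpoint genes.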

[6] = NCI Yeast Anticancer Drug Screen. Data for the mlh1 rad18 strain (AID 175); settings: S. cerevisiae mlh1 rad18 strain growth inhibition; at 50.0 µM; hits give high values
Summary of the method: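 Genetically defined yeast (DNA repair-deficient) exposed to compounds; growth inhibition determined relative to vehicle.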

Measured: growth inhibition

COc1ccc2c(c1)CCCN1Cc3cc(OC)c(OC)cc3CC21 (stereo not given)
inactive: [1] -29.7% | [2] 8.65% | [3] -33.8% | [4] 14% | [5] -1.1% | [6] -3.9%

O=C(Nc1c(Oc2ccc(Cl)c(Cl)c2)ccc(Cl)c1S(=O)(=O)O)Nc1c(Oc2ccc(Cl)c(Cl)c2)ccc(Cl)c1S(=O)(=O)O
inactive: [1] 22.2% | [2] -3.25% | [3] 13.9% | [4] 11.7% | [5] 22.1% | [6] 22.2%

CCCCCCCCCC(O)CCCC(O)C(O)CCCCCCC(=O)O (stereo not given)
inactive: [1] 13.1% | [2] 15% | [3] 22.7% | [4] 17.5% | [5] -3.05% | [6] 37.6%

CCCCCP(=O)(CCC(C)C)CC(C)C (stereo not given)
inactive: [1] 8.95% | [2] 7.3% | [3] 20.7% | [4] 28.9% | [5] -10.6% | [6] -6.6%

CCC1C(=O)OCc2c1cc1n(c2=O)C(CC)c2c-1nc1ccccc1c2Cl (stereo not given)
inactive: [1] 57.4% | [2] 14.6% | [3] 8.15% | [4] -28.3% | [5] -2.95% | [6] 4.55%

CCC1CN1C(=O)c1cc(C(=O)N2CC2CC)cc(C(=O)N2CC2CC)c1 (stereo not given)
inactive: [1] 3.2% | [2] 15.7% | [3] 5.5% | [4] 24.3% | [5] -5.75% | [6] 20%

C=C1CCC(OC(C)=O)C2(C)C(OC(C)=O)CC3OC3(C)C2C(OC(C)=O)C2C(C)C(=O)OC2C1Cl (stereo not given)
inactive: [1] 3.2% | [2] -20.8% | [3] 1.55% | [4] 6.45% | [5] 3% | [6] 4.8%

O=S(=O)(Cc1ccccc1)/C(=C\c1ccccc1)c1ccccc1
inactive: [1] -6.65% | [2] 11.4% | [3] 2.4% | [4] 0.1% | [5] 6.6% | [6] 5.5%

CCCCCCCCCCCCCCCCc1ccc(CCCC(=O)O)cc1
inactive: [1] -20.8% | [2] -16.2% | [3] -13.3% | [4] 5.45% | [5] -17.3% | [6] 12.5%

CNC(=O)OCc1c(COC(=O)NC)c(-c2ccccc2)n(-c2ccccc2)c1C
inactive: [1] 24.4% | [2] 27.8% | [3] 44.8% | [4] 37.9% | [5] 22.9%
active: [6] 88.1%

CC1(c2ccccc2)CCC(=O)NC1 (stereo not given)
inactive: [1] -0.15% | [2] -37.5% | [3] -2.1% | [4] 8.45% | [5] -7.25% | [6] 11.6%

CCCCN(CCOc1ccnc(=O)[nH]1)CC(C)C
inactive: [1] 6% | [2] 13.2% | [3] -3.2% | [4] -35.5% | [5] 11.3% | [6] -7.7%

CCN1C(=O)CCN(S(=O)(=O)c2ccc(-n3nc(C)cc3C)cc2)C1=S
inactive: [1] -5.55% | [2] -8.45% | [3] -9.15% | [4] -46.4% | [5] 1.7% | [6] -2.3%

COc1ccccc1CC(=O)C(O)(C(F)(F)F)C(F)(F)F
inactive: [1] -37.5% | [2] -36.3% | [3] -18.9% | [4] -28.6% | [5] -5.9% | [6] -26.9%

Nc1ccc([N+](=O)[O-])c(C(F)(F)F)c1
inactive: [1] 14.1% | [2] -33.6% | [3] 4.25% | [4] -14.4% | [5] -6.55% | [6] 22.6%

C=CCCCCCC(O)C(O)C/C=C\C/C=C\CC (stereo not given)
inactive: [1] 18.4% | [2] 4.6% | [3] 22.8% | [4] -1.35% | [5] 15.5% | [6] 27.2%

CCCCC(O)(CCCC)CC(C)(C)C
inactive: [1] -3.3% | [2] 1.6% | [3] -9% | [4] 18.7% | [5] 2.65% | [6] -1.35%

CCCc1c(C(=O)O)c(-c2cccc3ccccc23)c(CCC)c2c1-c1cccc3cccc-2c13
active: [3] 76% | [4] 71.2% | [6] 73.5%
inactive: [1] 54.5% | [2] 35% | [5] 30.2%

CCCN/C=C1\CC(=O)N(C)C1=O
inactive: [1] 5.15% | [2] 8.45% | [3] 2.5% | [4] -33.7% | [5] 6.4% | [6] 11.2%

N/C(=N\O)C(=O)c1ccccc1
inactive: [1] 9.8% | [2] -12.8% | [3] -5.8% | [4] -5.3% | [5] 2.35% | [6] 3.95%

CC(=O)OC[C@@H](OC(C)=O)[C@@H](OC(C)=O)[C@H]1OC[C@@H]2C[C@H]([C@H]1OC(C)=O)N(Cc1ccccc1)O2
inactive: [1] -18.9% | [2] -13.8% | [3] -7.75% | [4] 4.25% | [5] -9.8% | [6] -0.3%

C[C@@H]1Nc2ccccc2[C@H]1C
inactive: [1] -25.6% | [2] -37.5% | [3] -53.1% | [4] 7.75% | [5] -42.6% | [6] -8.1%

CC(C)CCCC(C)C1CCC2C3CCC4Cc5c(c6ccccc6n5C)CC4(C)C3CCC12C (stereo not given)
inactive: [1] -13.2% | [2] 35% | [3] -5.75% | [4] -27.8% | [5] -8.95% | [6] 21.9%

CC(C)(C)NNC(=O)/C(=C/c1ccc([N+](=O)[O-])cc1)NC(=O)c1ccccc1
inactive: [1] 11.6% | [2] -17.3% | [3] -8.5% | [4] 5.2% | [5] -6.2% | [6] -15.7%

CCOc1ccc(NC(=O)/C(Cc2nc3ccccc3[nH]c2=O)=N\O)cc1
inactive: [1] 21.9% | [2] -5.1% | [3] -15.9% | [4] 15.8% | [5] 4.1% | [6] -4.7%

CCNC(=O)c1csnn1
inactive: [1] -6.55% | [2] -5.6% | [3] -5.95% | [4] 12.5% | [5] -18.1% | [6] 2%

CC(C)OP(=O)(OC(C)C)C([CH2][Sn]([CH3])([CH3])[Cl])P(=O)(OC(C)C)OC(C)C
inactive: [1] 5.75% | [2] -0.8% | [3] 0.45% | [4] 0.25% | [5] -2.1% | [6] -1.45%

O=S(=O)(O)C(Nc1ccc(Cl)cc1)c1ccccc1 (stereo not given)
inactive: [1] 0.15% | [2] 6.2% | [3] 4.6% | [4] 12.5% | [5] 11.2% | [6] 10.3%

CSc1ccc(NC(=O)Nc2cccc(C)c2C)cc1
inactive: [1] 1.75% | [2] 27.1% | [3] 27.8% | [4] -7.2% | [5] 27.6% | [6] 15.3%

COc1ccc(CC2C(=O)OC(C)C(NC(=O)c3c4nc5c(C(=O)NC6C(=O)NC(C(C)C)C(=O)N7CCCC7C(=O)N(C)CC(=O)N(C)C(Cc7ccc(OC)cc7)C(=O)OC6C)ccc(C)c5oc-4c(C)c(=O)c3N)C(=O)NC(C(C)C)C(=O)N3CCCC3C(=O)N(C)CC(=O)N2C)cc1 (stereo not given) (I: TVP[Sar][NMeY](Me) / II: TVP[Sar][NMeY](Me); ester I:1-I:C, II:1-II:C; linker I:N-II:N via Actinocin(1to9); configuration not given here)
inactive: [1] -3% | [2] -3.65% | [3] -26.1% | [4] 8.5% | [5] -25.8% | [6] -24.7%

CC1(N)CC2CCC1C2 (stereo not given)
inactive: [1] -3.5% | [2] -1.25% | [3] 5% | [4] -14.2% | [5] -21.4% | [6] 2.75%

CC(C)CCC1(C2CCOCC2)NC(=O)NC1=O (stereo not given)
inactive: [1] -9.85% | [2] -6.6% | [3] -4.85% | [4] -26.6% | [5] -7.55% | [6] 0.95%

COC(=O)C(=O)C(C(=O)C(=O)Nc1ccc(C)cc1C)c1nc2ccc(Cl)cc2[nH]c1=O (stereo not given)
inactive: [1] 4.35% | [2] -21.6% | [3] 9.2% | [4] -23.6% | [5] -22.4% | [6] 7.45%

O=C(O)CC(NC(=O)/C(=C/c1ccccc1)NC(=O)c1ccccc1)C(=O)O (stereo not given)
inactive: [1] -2.45% | [2] 0.65% | [3] 2.95% | [4] 6.85% | [5] 25.1% | [6] -22.1%

Cc1nc(N)sc1N=Nc1ccc(Br)cc1Br
active: [1] 85.2% | [3] 86.8% | [6] 76.4%
inactive: [2] 68.8% | [4] 63.1% | [5] 46.9%

CC(=O)Nc1ccc(-c2nnc(SCC(=O)Nc3ccccc3C)o2)cc1
inactive: [1] -6.55% | [2] -5.25% | [3] -19.9% | [4] 4.65% | [5] -8.55% | [6] -18.1%

O=C(OCCCl)Oc1c(Cl)cc([N+](=O)[O-])cc1[N+](=O)[O-]
active: [1] 99.6% | [2] 99.8% | [3] 99.7% | [4] 99% | [5] 99.2% | [6] 99.5%

CCOC(=O)N1CCN(P(=O)(c2ccccc2)N2CCN(C(=O)OCC)CC2)CC1
inactive: [1] 7.35% | [2] -28.4% | [3] 1.85% | [4] -31.6% | [5] -0.75% | [6] 9.85%

N#CCc1cn(-c2ccccc2)nn1
inactive: [1] -7.85% | [2] 8.3% | [3] -9.5% | [4] 5.45% | [5] 0.45% | [6] -25.2%

O=C1C=CC(=Nc2ccc3c(c2)C(=O)c2cc(F)ccc2-3)O1
inactive: [1] -0.35% | [2] -6.7% | [3] 9.2% | [4] -2.15% | [5] 1.35% | [6] 5.3%
